From PubChem BioAssay (EPA / NIEHS)
“And” between values parts separate entries of the source, which are not always exact repeats. Equal entries are not always repeated. More than one record can exist for a structure, and the calls need not agree. The source made the active and inactive calls. Rule for the calls: active = hit-call score of the fitted dose curve at least 0.9, where 1 is the maximum; inactive = score below 0.9.

How the values were obtained:
[1] = read-out: Tissue plasminogen activator (tPA), PLAT (gene 5327); assay: BSK_BE3C_tPA: BioMAP Diversity Plus: BE3C Assay for Tissue plasminogen activator (tPA) Biomarker Activity (AID 2283041); conditions: primary human bronchial epithelial cells; actives raise or lower the signal
Summary of the method: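 Gain- or loss-of-signal in tPA, measured by ELISA, derived by bidirectional fitting against DMSO. Cells: human primary bronchial epithelial; read at 24 h after chemical dosing.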

[2] = read-out: Interleukin-8 (IL8), CXCL8 (gene 3576); assay: BSK_CASM3C_IL8: BioMAP Diversity Plus: CASM3C Assay for Interleukin-8 (IL8) Biomarker Activity (AID 2283042); conditions: primary human coronary artery smooth muscle cells; actives raise or lower the signal;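 note: IL-8 protein level quantified by ELISA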
[3] = read-out: Human Leukocyte Antigen - DR isotype (HLADR), HLA-DRA (gene 3122); assay: BSK_CASM3C_HLADR: BioMAP Diversity Plus: CASM3C Assay for Human Leukocyte Antigen - DR isotype (HLADR) Biomarker Activity (AID 2283043); conditions: primary human coronary artery smooth muscle cells; actives raise or lower the signal;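 note: cell-surface HLA-DR protein level quantified by ELISA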
[4] = read-out: Macrophage colony-stimulating factor (MCSF), CSF1 (gene 1435); assay: BSK_CASM3C_MCSF: BioMAP Diversity Plus: CASM3C Assay for Macrophage colony-stimulating factor (MCSF) Biomarker Activity (AID 2283044); conditions: primary human coronary artery smooth muscle cells; actives raise or lower the signal;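 note: M-CSF protein amount quantified by ELISA after 24 h exposure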
[5] = read-out: Low-density lipoprotein receptor (LDLR), LDLR (gene 3949); assay: BSK_CASM3C_LDLR: BioMAP Diversity Plus: CASM3C Assay for Low-density lipoprotein receptor (LDLR) Biomarker Activity (AID 2283045); conditions: primary human coronary artery smooth muscle cells; actives raise or lower the signal;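 note: LDLR protein level on the cell surface quantified by ELISA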
[6] = read-out: Monocyte Chemoattractant Protein-1 (MCP1), CCL2 (gene 6347); assay: BSK_CASM3C_MCP1: BioMAP Diversity Plus: CASM3C Assay for Monocyte Chemoattractant Protein-1 (MCP1) Biomarker Activity (AID 2283046); conditions: primary human coronary artery smooth muscle cells; actives raise or lower the signal;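 note: MCP-1 level quantified by ELISA 24 h after dosing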
[7] = BSK_CASM3C_Proliferation: Cell Proliferation Assessment in the BioMAP Diversity Plus: CASM3C Assay (AID 2283047); conditions: primary human coronary artery smooth muscle cells;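 note: sulforhodamine B total protein stain as relative cell number at 560 nm; sub-confluent cells exposed 48 h before staining; fitted both ways against DMSO so gain or loss of cell number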
[8] = read-out: Monokine induced gamma interferon (MIG), CXCL9 (gene 4283); assay: BSK_CASM3C_MIG: BioMAP Diversity Plus: CASM3C Assay for Monokine induced gamma interferon (MIG) Biomarker Activity (AID 2283048); conditions: primary human coronary artery smooth muscle cells; actives raise or lower the signal;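 note: MIG protein level measured by ELISA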
[9] = read-out: serum amyloid A (SAA), SAA1 (gene 6288); assay: BSK_CASM3C_SAA: BioMAP Diversity Plus: CASM3C Assay for serum amyloid A (SAA) Biomarker Activity (AID 2283049); conditions: primary human coronary artery smooth muscle cells; actives raise or lower the signal;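 note: SAA protein level quantified by ELISA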
[10] = BSK_CASM3C_SRB: Viability Assessment in the BioMAP Diversity Plus: CASM3C Assay (AID 2283050); conditions: primary human coronary artery smooth muscle cells;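 note: total protein by SRB staining as cytotoxicity measure in parallel cultures; cells exposed to compound for 24 h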
[11] = read-out: Thrombomodulin, THBD (gene 7056); assay: BSK_CASM3C_Thrombomodulin: BioMAP Diversity Plus: CASM3C Assay for Thrombomodulin Biomarker Activity (AID 2283051); conditions: primary human coronary artery smooth muscle cells; actives raise or lower the signal;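 note: thrombomodulin protein level measured by ELISA 24 h after dosing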
[12] = read-out: Tissue Factor, F3 (gene 2152); assay: BSK_CASM3C_TissueFactor: BioMAP Diversity Plus: CASM3C Assay for Tissue Factor Biomarker Activity (AID 2283052); conditions: primary human coronary artery smooth muscle cells; actives raise or lower the signal;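 note: cell surface tissue factor protein level read by ELISA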
[13] = read-out: Interferon-gamma inducible Protein 10 (IP10), CXCL10 (gene 3627); assay: BSK_hDFCGF_IP10: BioMAP Diversity Plus: hDFCGF Assay for Interferon-gamma inducible Protein 10 (IP10) Biomarker Activity (AID 2283053); conditions: primary human foreskin fibroblasts; actives raise or lower the signal
Summary of the method: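 Cells: human dermal foreskin fibroblasts. Exposure: 24 h post-dosing. Detection: IP-10 ELISA, with values expressed against DMSO controls and fitted in both directions.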

[14] = read-out: Urokinase-type plasminogen activator receptor (uPAR), PLAUR (gene 5329); assay: BSK_CASM3C_uPAR: BioMAP Diversity Plus: CASM3C Assay for Urokinase-type plasminogen activator receptor (uPAR) Biomarker Activity (AID 2283054); conditions: primary human coronary artery smooth muscle cells; actives raise or lower the signal;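 note: cell-surface uPAR protein level quantified by ELISA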
[15] = read-out: Vascular cell adhesion molecule 1 (VCAM1), VCAM1 (gene 7412); assay: BSK_CASM3C_VCAM1: BioMAP Diversity Plus: CASM3C Assay for Vascular cell adhesion molecule 1 (VCAM1) Biomarker Activity (AID 2283055); conditions: primary human coronary artery smooth muscle cells; actives raise or lower the signal;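 note: VCAM-1 protein level quantified by ELISA on the cells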
[16] = read-out: Collagen III, COL3A1 (gene 1281); assay: BSK_hDFCGF_CollagenIII: BioMAP Diversity Plus: hDFCGF Assay for Collagen III Biomarker Activity (AID 2283056); conditions: primary human foreskin fibroblasts; actives raise or lower the signal
Summary of the method: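 ELISA read-out of collagen III from human skin fibroblast cultures sampled 24 h post-dosing. Values were derived by bidirectional fitting relative to the DMSO vehicle control.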

[17] = read-out: Epidermal growth factor receptor (EGFR), EGFR (gene 1956); assay: BSK_hDFCGF_EGFR: BioMAP Diversity Plus: hDFCGF Assay for Epidermal growth factor receptor (EGFR) Biomarker Activity (AID 2283057); conditions: primary human foreskin fibroblasts; actives raise or lower the signal
Summary of the method: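 Dosing human primary skin fibroblasts, then measuring surface EGFR by ELISA at 24 h, gives the endpoint; gains and losses relative to DMSO were fitted in both directions.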

[18] = read-out: Interleukin-8 (IL8), CXCL8 (gene 3576); assay: BSK_hDFCGF_IL8: BioMAP Diversity Plus: hDFCGF Assay for Interleukin-8 (IL8) Biomarker Activity (AID 2283058); conditions: primary human foreskin fibroblasts; actives raise or lower the signal
Summary of the method: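 Cells used are human skin primary fibroblasts. Chemical is added, cultures run 24 h, then IL-8 is quantified by ELISA, and gain or loss versus DMSO control is fitted in both directions.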

[19] = BSK_hDFCGF_Proliferation: Cell Proliferation Assessment in the BioMAP Diversity Plus: hDFCGF Assay (AID 2283059); conditions: primary human foreskin fibroblasts;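 note: curves fitted for both rise and fall of signal versus DMSO baseline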
Summary of the method: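 Total protein read at 560 nm after 0.1% SRB staining of TCA-fixed human skin fibroblasts, […]. Activity is fitted in both directions relative to DMSO as baseline.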

[20] = read-out: Macrophage colony-stimulating factor (MCSF), CSF1 (gene 1435); assay: BSK_hDFCGF_MCSF: BioMAP Diversity Plus: hDFCGF Assay for Macrophage colony-stimulating factor (MCSF) Biomarker Activity (AID 2283060); conditions: primary human foreskin fibroblasts; actives raise or lower the signal
Summary of the method: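 Primary human foreskin fibroblasts dosed with chemical; 24 h later, M-CSF quantified by ELISA; curves fitted in both directions vs DMSO negative control.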

Measured: AC50

Cc1cc(-c2ccc(N)c(C)c2)ccc1N
inactive: [1] | [2] | [3] | [4] | [5] | [6] | [7] | [8] | [9] | [10] | [11] | [12] | [13] | [14] | [15] | [16] | [17] | [18] | [19]

O=NN(c1ccccc1)c1ccccc1
active: [11] 4.46 µM
inactive: [1] | [2] | [3] | [4] | [5] | [6] | [7] | [8] | [9] | [10] | [12] | [13] | [14] | [15] | [16] | [17] | [18] | [19]

CCOCCOC(C)=O
inactive: [1] | [2] | [3] | [4] | [5] | [6] | [7] | [8] | [9] | [10] | [11] | [12] | [13] | [14] | [15] | [16] | [17] | [18] | [19]

O=C(N[C@H]1CN2CCC1CC2)c1cc2ccoc2cn1
inactive: [1] | [2] | [3] | [4] | [5] | [6] | [7] | [8] | [9] | [10] | [11] | [12] | [13] | [14] | [15] | [16] | [17] | [18] | [19]

O=C(O)C(F)(F)C(F)(F)C(F)(F)C(F)(F)C(F)(F)C(F)(F)C(F)(F)C(F)(F)F
inactive: [2] | [3] | [4] | [5] | [6] | [7] | [8] | [9] | [10] | [11] | [12] | [13] | [14] | [15] | [16] | [17] | [18]
active: [1] 20 µM and 23.6 µM and 21.6 µM | [12] 7.84 µM | [13] 32.4 µM and 43.4 µM | [16] 7.13 µM | [19] 34.2 µM and 20.8 µM and 46.7 µM

O=S(=O)(O)C(F)(F)C(F)(F)C(F)(F)C(F)(F)F
active: [9] 0.558 µM
inactive: [1] | [2] | [3] | [4] | [5] | [6] | [7] | [8] | [9] | [10] | [11] | [12] | [13] | [14] | [15] | [16] | [17] | [18] | [19] | [20]

CN(C)CCO
inactive: [1] | [2] | [3] | [4] | [5] | [6] | [7] | [8] | [9] | [10] | [11] | [12] | [13] | [14] | [15] | [16] | [17] | [18] | [19]

O=C(O)C(F)(F)C(F)(F)C(F)(F)C(F)(F)C(F)(F)F
inactive: [1] | [2] | [3] | [4] | [5] | [6] | [7] | [8] | [9] | [10] | [11] | [12] | [13] | [14] | [15] | [16] | [17] | [18] | [19]

ClC1=C(Cl)[C@]2(Cl)[C@@H]3[C@@H](Cl)[C@H]4O[C@H]4[C@@H]3C1(Cl)C2(Cl)Cl
inactive: [1] | [2] | [3] | [4] | [5] | [6] | [8] | [9] | [10] | [11] | [12] | [13] | [14] | [15] | [16] | [17] | [18]
active: [7] 12.3 µM | [19] 5.9 µM

c1cc2ccc3cccc4ccc(c1)c2c34
inactive: [1] | [2] | [3] | [4] | [6] | [7] | [8] | [9] | [10] | [11] | [12] | [13] | [14] | [15] | [16] | [17] | [18]
active: [5] 9.87 µM | [19] 15 µM
